Records with an inconclusive call do not appear. Active and inactive are the calls of the source. How the source made its calls, unless noted: active means hit-call score of the fitted dose curve at least 0.9, where 1 is the maximum; inconclusive means response in the unintended direction; inactive means score below 0.9.
Biological target: human Peroxisome Proliferator-activated Receptor alpha (PPARa), PPARA (gene 5465) (UniProt Q07869)
Experiment: ATG_PPARa_TRANS: Attagene TRANS-FACTORIAL HepG2 Assay for human Peroxisome Proliferator-activated Receptor alpha (PPARa) (AID 2283001);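 on AC50: potency for gain of reporter signal over DMSO so agonist or activator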
Conditions: not given
How it was run: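 Transient HepG2 transfection, GAL4-UAS reporters, NR-Gal4 chimeras; 24 h compound exposure. Readout: reporter transcripts by RT-PCR, 6-FAM primer extension, HpaI digest, capillary electrophoresis. Positive direction vs DMSO baseline.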

Sequence of human Peroxisome Proliferator-activated Receptor alpha (PPARa), PPARA (gene 5465) (Q07869 whole entry, looked up): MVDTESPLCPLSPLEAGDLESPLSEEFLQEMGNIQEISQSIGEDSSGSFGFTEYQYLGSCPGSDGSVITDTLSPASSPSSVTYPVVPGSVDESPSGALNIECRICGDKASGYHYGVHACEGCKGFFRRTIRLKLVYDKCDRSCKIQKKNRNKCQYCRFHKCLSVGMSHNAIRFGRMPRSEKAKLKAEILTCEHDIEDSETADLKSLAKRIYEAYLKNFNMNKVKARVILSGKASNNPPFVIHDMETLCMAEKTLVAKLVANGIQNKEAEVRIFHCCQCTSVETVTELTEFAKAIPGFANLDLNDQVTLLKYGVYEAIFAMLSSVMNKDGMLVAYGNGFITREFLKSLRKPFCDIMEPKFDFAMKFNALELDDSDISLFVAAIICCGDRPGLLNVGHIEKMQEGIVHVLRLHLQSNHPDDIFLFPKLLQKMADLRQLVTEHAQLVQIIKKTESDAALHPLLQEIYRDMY

Row | SMILES | outcome | AC50
1 | C1=CCCC1 | inactive | 
2 | COc1cc(NC(=O)CC(C)=O)c(OC)cc1Cl | inactive | 
3 | CCOc1ccc(N)c([N+](=O)[O-])c1 | inactive | 
4 | COc1c2ccoc2cc2oc(=O)ccc12 | inactive | 
5 | CCCCCCCCCCC=CC#N |  | 38 µM (active)
6 | COCCCOCCCOC | inactive | 
7 | CC1=NN(c2cc(S(=O)(=O)O)ccc2Cl)C(=O)C1N=Nc1ccccc1 (centres undefined) | inactive | 
8 | CCCCCCCCCCOS(=O)(=O)O |  | 27.6 µM (active)
9 | CC1=Nc2ccc3ccccc3c2C1(C)C | inactive | 
10 | Nc1ccc(Cl)cc1Cl | inactive | 
11 | COC(=O)c1ccc2cc(C(=O)OC)ccc2c1 | inactive | 
12 | COC(=O)c1ccccc1OC | inactive | 
13 | c1ccc(CNCc2ccccc2)cc1 | inactive | 
14 | O=C(O)c1cc2ccccc2nc1C(=O)O | inactive | 
15 | CCN(CCC#N)c1ccc(N=Nc2c(Cl)cc([N+](=O)[O-])cc2Cl)cc1 | inactive | 
16 | CCCCCC/C=C/C=O |  | 66.3 µM (active)
17 | NC(=O)OCC(COC(N)=O)c1ccccc1 | inactive | 
18 | C=C(C)C(=O)OCCO | inactive | 
19 | COC(=O)/C=C\C(=O)O | inactive | 
20 | COCCOCCOCCOCCOC | inactive | 
21 | CC(=O)Oc1ccc(C(C)=O)cc1 | inactive | 
22 | O=C(O)CCCCCCCCCC(=O)O | inactive | 

Biological target: human Peroxisome Proliferator-activated Receptor delta (PPARd), PPARD (gene 5467) (UniProt Q03181)
Sequence (Q03181 whole entry, looked up): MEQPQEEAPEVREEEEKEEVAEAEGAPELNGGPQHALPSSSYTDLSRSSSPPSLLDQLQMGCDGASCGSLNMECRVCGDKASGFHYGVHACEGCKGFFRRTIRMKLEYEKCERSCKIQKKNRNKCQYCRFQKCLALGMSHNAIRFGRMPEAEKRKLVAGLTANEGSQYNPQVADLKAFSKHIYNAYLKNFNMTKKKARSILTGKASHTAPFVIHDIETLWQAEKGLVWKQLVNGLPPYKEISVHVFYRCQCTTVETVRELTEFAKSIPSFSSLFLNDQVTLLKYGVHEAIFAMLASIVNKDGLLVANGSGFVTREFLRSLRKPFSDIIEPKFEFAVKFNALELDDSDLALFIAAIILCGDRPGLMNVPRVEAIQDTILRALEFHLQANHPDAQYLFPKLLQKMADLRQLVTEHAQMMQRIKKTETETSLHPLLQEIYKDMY
Experiment: ATG_PPARd_TRANS: Attagene TRANS-FACTORIAL HepG2 Assay for human Peroxisome Proliferator-activated Receptor delta (PPARd) (AID 2283002)
Conditions: not given
How it was run: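 Fluorescence from capillary electrophoresis of labelled RT-PCR reporter fragments gives the signal; DMSO sets baseline. Cells: HepG2 transiently carrying GAL4-UAS reporter units plus chimeric nuclear receptor-Gal4 proteins, exposed to chemicals for 24 h.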

Row | SMILES | outcome
23 | O=C(Cl)c1cc(C(=O)Cl)cc(C(=O)Cl)c1 | inactive
24 | CCC(C)(C)C1CCCCC1OC(C)=O (centres undefined) | inactive
25 | CN(C)CCCN(C)C | inactive
26 | O=C(O)Cc1c(Cl)ccc(Cl)c1Cl | inactive
27 | Cc1cccc(N)n1 | inactive
28 | CCCCCC(C)O (centres undefined) | inactive
29 | CC(C)(c1cc(Br)c(OCCO)c(Br)c1)c1cc(Br)c(OCCO)c(Br)c1 | inactive
30 | CCCCCCOc1cc(C)c(O)c(C)c1C | inactive
31 | CC(=O)Nc1ccc2c(c1)Cc1cc(NC(C)=O)ccc1-2 | inactive
32 | CC(C)C(=O)C(C)C | inactive
33 | CCCCC(CC)COC(=O)c1ccccc1O (centres undefined) | inactive
34 | CCOC(=O)NNc1nncc2ccccc12 | inactive
35 | CCCCCCCCCCCCCCCC(=O)OCC | inactive
36 | CNC(=S)NN | inactive
37 | C=C[Si](OC(C)=O)(OC(C)=O)OC(C)=O | inactive
38 | OC1CCCCCCCCCCC1 | inactive
39 | CCN(CC#N)c1cccc(C)c1 | inactive

Read-out: Intercellular Adhesion Molecule 1 (ICAM1), ICAM1 (gene 3383)
Experiment: BSK_3C_ICAM1: BioMAP Diversity Plus: 3C Assay for Intercellular Adhesion Molecule 1 (ICAM1) Biomarker Activity (AID 2283003; active means hit-call score of the fitted dose curve at least 0.9, where 1 is the maximum; inactive means score below 0.9)
Conditions: primary human endothelial cells (HUVEC); actives raise or lower the signal
How it was run: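 Using DMSO as baseline, bidirectional curve fitting was applied to ICAM-1 ELISA signals from HUVEC in the 3C system, measured 24 h after compound addition.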

Row | SMILES | AC50 | outcome
40 | O=C(Cl)c1cc(C(=O)Cl)cc(C(=O)Cl)c1 | 12.7 µM (active) | 
41 | CC(C)(c1cc(Br)c(OCCO)c(Br)c1)c1cc(Br)c(OCCO)c(Br)c1 | 28 µM (active) | 
42 | CC(C)C(=O)C(C)C |  | inactive
43 | CCCCC(CC)COC(=O)c1ccccc1O (centres undefined) |  | inactive
44 | C=C[Si](OC(C)=O)(OC(C)=O)OC(C)=O |  | inactive
